The record followed here is PubChem BioAssay (Tox21).

Results filed as inconclusive are left out. Calls of active or inactive are those of the source. Calls come from the whole dose curve.
% is set by controls: 0 for no effect and ±100 for the full control effect.

Thyrotropin receptor (Homo sapiens), sequence (P16473 whole entry, looked up): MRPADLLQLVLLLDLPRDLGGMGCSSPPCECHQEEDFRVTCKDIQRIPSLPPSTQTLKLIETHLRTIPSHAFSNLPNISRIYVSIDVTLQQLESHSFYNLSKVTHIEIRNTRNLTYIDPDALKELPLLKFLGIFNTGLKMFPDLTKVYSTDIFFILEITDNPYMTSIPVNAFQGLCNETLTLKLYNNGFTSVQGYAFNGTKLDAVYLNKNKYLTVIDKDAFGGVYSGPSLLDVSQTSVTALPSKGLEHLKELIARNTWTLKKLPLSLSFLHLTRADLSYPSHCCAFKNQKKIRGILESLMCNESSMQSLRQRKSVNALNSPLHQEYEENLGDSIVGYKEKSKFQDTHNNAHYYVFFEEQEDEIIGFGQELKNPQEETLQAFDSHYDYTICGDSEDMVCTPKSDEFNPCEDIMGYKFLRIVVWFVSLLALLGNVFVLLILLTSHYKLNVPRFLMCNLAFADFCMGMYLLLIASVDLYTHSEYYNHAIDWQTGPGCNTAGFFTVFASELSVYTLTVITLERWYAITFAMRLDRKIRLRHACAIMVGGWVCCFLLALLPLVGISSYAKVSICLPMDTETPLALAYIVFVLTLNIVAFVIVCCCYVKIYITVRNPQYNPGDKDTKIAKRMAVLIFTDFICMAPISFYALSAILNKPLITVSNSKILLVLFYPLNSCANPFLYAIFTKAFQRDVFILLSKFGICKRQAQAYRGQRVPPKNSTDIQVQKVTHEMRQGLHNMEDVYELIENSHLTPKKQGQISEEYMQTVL

The target in the experiment is Thyrotropin receptor (Homo sapiens) (UniProt P16473). The experiment in a line: qHTS assay to identify small molecule antagonists of the thyroid stimulating hormone receptor (TSHR) signaling pathway (AID 1259385). Note: nearly all actives have a fitted effect of over 20% in size. Particulars: TSHR-HEK293 cAMP HTRF, TSH-stimulated antagonist mode; series mostly up to 92.4 µM; activity change, negative = inhibition: at the top concentration. An outline of the steps:
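Antagonist mode: compound-treated TSHR-expressing HEK293 cells were stimulated with 1.5 ng/mL TSH (final) in presence of Ro20-1724 for 30 min at RT. HTRF cAMP detection after 1 h; each compound tested at 15 concentrations, triplicate.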
Background: qHTS replaces the single test concentration by a dilution series.
Regarding `NC(=O)CCCCC(N)=O`, the “activity change, negative = inhibition” value was 3.62% (inactive).

In the case of `C[C@H](CS)C(=O)N1CCC[C@H]1C(=O)O`, the “activity change, negative = inhibition” value was 0.053% [at 42.5 µM] (inactive).

Consider `Cc1ccccc1S(N)(=O)=O`, for which the “activity change, negative = inhibition” value is 0.593% (inactive).

For the compound `Cc1ccc2c(c1)CCCN2`, the “activity change, negative = inhibition” value was -0.836% (inactive).

Turning to `CCCCC(CC)COS(=O)(=O)O` (stereo not drawn), the “activity change, negative = inhibition” value was 0.765% (inactive).

Turning to `CC1=CC[C@@]23C[C@@H]1C(C)(C)[C@@H]2CC[C@H]3C`, the “activity change, negative = inhibition” value was 1.82% (inactive).

Regarding `O=S(=O)(Cl)c1c(Cl)cccc1Cl`, the “activity change, negative = inhibition” value was -2.27% (inactive).

For the compound `CCCCCCCCCCCCCCN(C)C`, the activity change, negative = inhibition was -0.0954% [at 19 µM] (inactive).

Consider `CCCCCCCCCCCCCOS(=O)(=O)O`, for which the “activity change, negative = inhibition” value was -10.6% (inactive).

On to `CC(=O)NNC(C)=O`, for which the “activity change, negative = inhibition” value is 2.92% (inactive).

As to `CNCc1ccc(NC(=O)c2c[nH]c3c2C(=O)CCC3)cc1`, the “activity change, negative = inhibition” value was -5.96% (inactive).

As for `CCCCCCC(O)CCCCCCCCCCC(=O)OC` (stereo not drawn), the “activity change, negative = inhibition” value was -3.09% (inactive).

Take `CCOc1ncc(F)c(=O)[nH]1`: the “activity change, negative = inhibition” value was 1.83% [at 42.5 µM] (inactive).

With `CN1C(CSCC(F)(F)F)Nc2cc(Cl)c(S(N)(=O)=O)cc2S1(=O)=O` (stereo not drawn), the “activity change, negative = inhibition” value is -5.51% [at 42.5 µM] (inactive).

Consider `C[C@@H]1C[C@H]2[C@@H]3CCC4=CC(=O)C=C[C@]4(C)[C@@]3(F)[C@@H](O)C[C@]2(C)[C@@]1(O)C(=O)COP(=O)(O)O`, for which the “activity change, negative = inhibition” value is 0.375% (inactive).

As for `CCCCC[C@H](O)/C=C/[C@H]1[C@H](O)CC(=O)[C@@H]1C/C=C\CCCC(=O)O`, the “activity change, negative = inhibition” value is 7.88% [at 42.5 µM] (inactive).

Take `CC1C(C)(C)C2=C(C(=O)CCC2)C1(C)C` (stereo not drawn): the “activity change, negative = inhibition” value is -5.98% (inactive).

Regarding `CCCc1nc2c(C)cc(-c3nc4ccccc4n3C)cc2n1Cc1ccc(-c2ccccc2C(=O)O)cc1`, the “activity change, negative = inhibition” value is -4.54% [at 42.5 µM] (inactive).

On to `O=C1OC[C@H](Cc2cccc(O)c2)[C@H]1Cc1cccc(O)c1`, for which the “activity change, negative = inhibition” value is -2.24% [at 42.5 µM] (inactive).

With `CNS(=O)(=O)c1cc(C(=O)N2CCC(CCN3C4CCC3CC(n3c(C)nc5ccccc53)C4)(c3cccc(F)c3)CC2)c(Cl)cc1F` (stereo not drawn), the “activity change, negative = inhibition” value is -3.7% (inactive).

In the case of `CC1CCC(C(C)CS)CC1S` (stereo not drawn), the “activity change, negative = inhibition” value is 1.46% (inactive).

With `C1=CCC2CC=CC2C1` (stereo not drawn), the “activity change, negative = inhibition” value is 7.36% (inactive).

Take `CCC(=O)OCc1ccc(OC)cc1`: the “activity change, negative = inhibition” value is -0.288% (inactive).

Turning to `C=CCOC(=O)COCCC(C)C`, the “activity change, negative = inhibition” value is 0.721% (inactive).

As to `O=C(/C=C/c1ccc([N+](=O)[O-])cc1)c1ccccc1`, the “activity change, negative = inhibition” value is -0.382% (inactive).

For `Cc1ccc(S(=O)(=O)NC(=O)NC2CCCCC2)cc1`, the “activity change, negative = inhibition” value is -2.32% [at 42.5 µM] (inactive).

On to `O=C(c1ccccc1)c1ccc(O)cc1`, for which the “activity change, negative = inhibition” value is -0.165% (inactive).

With `CC(C)CC(O)CC(C)C`, the “activity change, negative = inhibition” value was -4.97% (inactive).

In the case of `CNc1c2c(nn1C)CCCC2`, the “activity change, negative = inhibition” value is -2.27% [at 42.5 µM] (inactive).

For the compound `Nc1ccc(S(=O)(=O)NCc2ccccc2)cc1`, the “activity change, negative = inhibition” value is -0.371% [at 42.5 µM] (inactive).

With `CC[C@@H](CO)NCCN[C@@H](CC)CO`, the “activity change, negative = inhibition” value is 0.962% [at 42.5 µM] (inactive).

Regarding `Nc1ccn([C@H]2CS[C@@H](CO)O2)c(=O)n1`, the “activity change, negative = inhibition” value is 0.335% (inactive).

Take `Cc1ccc(Cl)cc1N`: the “activity change, negative = inhibition” value was -2.1% (inactive).

For `CC(C)(C)CCCCCCOC(=O)c1ccccc1C(=O)OCCCCCCC(C)(C)C`, the “activity change, negative = inhibition” value is -0.0838% (inactive).

As for `Cc1oc(=O)oc1COC(=O)[C@@H]1N2C(=O)[C@@H](NC(=O)[C@H](N)c3ccccc3)[C@H]2SC1(C)C`, the “activity change, negative = inhibition” value was -2.63% [at 42.5 µM] (inactive).

On to `SCCc1cnccn1`, for which the “activity change, negative = inhibition” value was 6.7% (inactive).

As for `ClC1=C(Cl)C1(Cl)Cl`, the “activity change, negative = inhibition” value was 0.0073% (inactive).

On to `C=CC(=O)O`, for which the “activity change, negative = inhibition” value was -0.388% [at 42.5 µM] (inactive).
